# In ChEMBL document CHEMBL1961873, “Compounds: GSK PKIS; Assays: Nanosyn kinase panel” (2012):
# How the values were obtained:
# [1] = target: T1, Inhibitor of nuclear factor kappa-B kinase subunit epsilon (Homo sapiens) (UniProt Q14164); details: at 1 µM;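 further: reported values are averaged percent inhibition figures against human IKKε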
# T1 sequence (whole entry): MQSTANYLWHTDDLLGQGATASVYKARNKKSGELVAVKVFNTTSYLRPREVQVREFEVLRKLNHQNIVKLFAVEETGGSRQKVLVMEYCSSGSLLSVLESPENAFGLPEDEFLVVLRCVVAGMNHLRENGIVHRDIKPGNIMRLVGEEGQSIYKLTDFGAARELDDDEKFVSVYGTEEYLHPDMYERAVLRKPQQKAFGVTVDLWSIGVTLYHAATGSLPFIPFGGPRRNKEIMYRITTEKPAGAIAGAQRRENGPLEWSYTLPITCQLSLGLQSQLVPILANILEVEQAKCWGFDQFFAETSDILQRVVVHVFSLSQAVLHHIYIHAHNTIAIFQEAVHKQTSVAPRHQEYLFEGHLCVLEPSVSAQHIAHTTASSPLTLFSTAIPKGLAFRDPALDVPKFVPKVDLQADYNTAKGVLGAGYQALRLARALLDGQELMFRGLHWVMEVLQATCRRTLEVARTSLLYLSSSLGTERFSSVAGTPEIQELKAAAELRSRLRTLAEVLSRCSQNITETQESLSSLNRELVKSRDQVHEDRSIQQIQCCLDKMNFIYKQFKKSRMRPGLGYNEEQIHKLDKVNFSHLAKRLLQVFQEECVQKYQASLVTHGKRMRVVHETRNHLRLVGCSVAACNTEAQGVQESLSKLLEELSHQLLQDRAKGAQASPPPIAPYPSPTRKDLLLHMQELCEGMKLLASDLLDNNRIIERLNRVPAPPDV
# [2] = target: T2, Serine/threonine-protein kinase Nek1 (Homo sapiens) (UniProt Q96PY6); details: at 0.1 µM
# T2 sequence (whole entry): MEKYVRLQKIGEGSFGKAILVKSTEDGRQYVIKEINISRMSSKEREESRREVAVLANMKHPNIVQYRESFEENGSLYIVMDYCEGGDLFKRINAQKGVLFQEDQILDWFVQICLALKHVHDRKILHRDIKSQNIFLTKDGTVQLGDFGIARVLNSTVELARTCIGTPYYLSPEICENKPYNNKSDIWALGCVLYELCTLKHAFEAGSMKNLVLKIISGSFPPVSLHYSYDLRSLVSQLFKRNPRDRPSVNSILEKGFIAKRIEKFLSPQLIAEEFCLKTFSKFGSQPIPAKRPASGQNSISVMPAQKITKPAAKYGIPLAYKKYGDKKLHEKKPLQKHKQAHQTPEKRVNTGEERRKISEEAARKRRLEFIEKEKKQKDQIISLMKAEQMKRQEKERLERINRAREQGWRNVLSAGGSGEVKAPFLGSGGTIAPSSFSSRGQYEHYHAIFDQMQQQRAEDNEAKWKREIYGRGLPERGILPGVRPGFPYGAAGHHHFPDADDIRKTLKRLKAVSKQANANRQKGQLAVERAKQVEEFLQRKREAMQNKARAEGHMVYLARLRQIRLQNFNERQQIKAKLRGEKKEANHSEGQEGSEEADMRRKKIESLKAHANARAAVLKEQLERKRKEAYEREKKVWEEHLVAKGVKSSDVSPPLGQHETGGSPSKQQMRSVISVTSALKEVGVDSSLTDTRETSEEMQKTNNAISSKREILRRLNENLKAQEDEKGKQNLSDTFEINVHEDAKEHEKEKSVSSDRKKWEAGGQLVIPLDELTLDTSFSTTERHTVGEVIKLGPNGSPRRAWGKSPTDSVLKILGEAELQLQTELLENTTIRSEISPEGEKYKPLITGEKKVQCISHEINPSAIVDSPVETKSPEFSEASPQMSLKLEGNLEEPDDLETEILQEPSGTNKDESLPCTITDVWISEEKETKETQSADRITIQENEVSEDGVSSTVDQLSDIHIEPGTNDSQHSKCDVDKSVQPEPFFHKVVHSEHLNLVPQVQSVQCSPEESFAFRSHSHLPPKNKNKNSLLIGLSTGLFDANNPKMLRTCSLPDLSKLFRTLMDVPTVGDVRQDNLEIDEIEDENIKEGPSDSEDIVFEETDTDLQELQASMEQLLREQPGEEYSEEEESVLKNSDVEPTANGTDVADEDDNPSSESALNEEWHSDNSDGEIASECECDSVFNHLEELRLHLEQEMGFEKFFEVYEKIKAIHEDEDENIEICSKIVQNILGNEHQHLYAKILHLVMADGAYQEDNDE
# [3] = target: T2, Serine/threonine-protein kinase Nek1 (Homo sapiens); details: at 1 µM
# [4] = target: T3, Serine/threonine-protein kinase Nek2 (Homo sapiens) (UniProt P51955); details: at 0.1 µM
# T3 sequence (whole entry): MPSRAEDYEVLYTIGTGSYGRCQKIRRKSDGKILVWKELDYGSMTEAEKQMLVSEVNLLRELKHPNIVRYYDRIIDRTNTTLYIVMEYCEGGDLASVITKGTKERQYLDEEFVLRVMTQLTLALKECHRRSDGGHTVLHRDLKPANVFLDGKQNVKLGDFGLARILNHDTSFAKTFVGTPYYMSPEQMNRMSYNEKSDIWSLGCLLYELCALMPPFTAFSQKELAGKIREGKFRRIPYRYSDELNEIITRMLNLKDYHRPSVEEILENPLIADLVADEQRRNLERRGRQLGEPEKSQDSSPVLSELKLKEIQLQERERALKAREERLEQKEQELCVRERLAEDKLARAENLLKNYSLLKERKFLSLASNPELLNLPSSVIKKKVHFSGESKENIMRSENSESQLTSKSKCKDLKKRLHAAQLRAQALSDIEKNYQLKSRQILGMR
# [5] = target: T3, Serine/threonine-protein kinase Nek2 (Homo sapiens); details: at 1 µM
# [6] = target: Serine/threonine-protein kinase Nek6 (Homo sapiens) (UniProt Q9HC98); details: at 0.1 µM
# [7] = target: Serine/threonine-protein kinase Nek6 (Homo sapiens) (UniProt Q9HC98); details: at 1 µM
# [8] = target: Serine/threonine-protein kinase Nek7 (Homo sapiens) (UniProt Q8TDX7); details: at 0.1 µM
# [9] = target: Serine/threonine-protein kinase Nek7 (Homo sapiens) (UniProt Q8TDX7); details: at 1 µM
# [10] = target: T4, Serine/threonine-protein kinase Nek9 (Homo sapiens) (UniProt Q8TD19); details: at 0.1 µM;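 further: reported value is the mean percent inhibition of NEK9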
# T4 sequence (whole entry): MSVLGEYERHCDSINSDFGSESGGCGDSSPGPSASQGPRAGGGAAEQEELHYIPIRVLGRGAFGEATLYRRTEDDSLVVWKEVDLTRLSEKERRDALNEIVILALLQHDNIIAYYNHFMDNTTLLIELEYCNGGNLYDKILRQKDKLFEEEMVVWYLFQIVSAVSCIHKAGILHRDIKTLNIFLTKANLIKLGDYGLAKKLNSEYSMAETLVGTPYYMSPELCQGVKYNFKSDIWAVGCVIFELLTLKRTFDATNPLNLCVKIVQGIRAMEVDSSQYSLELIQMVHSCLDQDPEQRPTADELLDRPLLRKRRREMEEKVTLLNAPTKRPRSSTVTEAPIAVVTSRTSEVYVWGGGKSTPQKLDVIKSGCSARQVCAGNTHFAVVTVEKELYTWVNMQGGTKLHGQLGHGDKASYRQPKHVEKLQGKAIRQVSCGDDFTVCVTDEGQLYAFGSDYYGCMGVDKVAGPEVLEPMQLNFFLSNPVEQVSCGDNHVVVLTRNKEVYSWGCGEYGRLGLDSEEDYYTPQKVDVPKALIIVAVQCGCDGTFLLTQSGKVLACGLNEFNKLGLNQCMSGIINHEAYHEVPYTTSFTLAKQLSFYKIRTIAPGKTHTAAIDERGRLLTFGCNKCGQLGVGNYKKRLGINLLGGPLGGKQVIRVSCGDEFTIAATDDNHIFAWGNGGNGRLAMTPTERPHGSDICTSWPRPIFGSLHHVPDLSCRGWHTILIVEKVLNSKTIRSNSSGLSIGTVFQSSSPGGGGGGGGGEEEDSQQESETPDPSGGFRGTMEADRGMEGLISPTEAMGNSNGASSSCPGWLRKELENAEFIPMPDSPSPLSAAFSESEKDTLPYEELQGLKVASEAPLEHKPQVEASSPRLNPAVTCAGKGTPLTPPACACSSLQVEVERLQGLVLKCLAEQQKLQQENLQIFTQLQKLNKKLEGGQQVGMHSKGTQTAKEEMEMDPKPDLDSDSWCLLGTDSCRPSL
# Sequence of Serine/threonine-protein kinase Nek6 (Homo sapiens) (Q9HC98 whole entry): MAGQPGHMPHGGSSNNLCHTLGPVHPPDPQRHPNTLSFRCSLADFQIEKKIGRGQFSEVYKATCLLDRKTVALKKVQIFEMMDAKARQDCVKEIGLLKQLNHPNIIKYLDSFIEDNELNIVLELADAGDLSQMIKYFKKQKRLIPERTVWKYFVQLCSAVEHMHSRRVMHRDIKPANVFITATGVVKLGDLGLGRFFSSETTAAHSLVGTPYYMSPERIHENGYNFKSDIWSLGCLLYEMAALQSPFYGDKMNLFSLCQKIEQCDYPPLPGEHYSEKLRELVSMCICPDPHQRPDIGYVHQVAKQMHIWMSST
# Sequence of Serine/threonine-protein kinase Nek7 (Homo sapiens) (Q8TDX7 whole entry, looked up): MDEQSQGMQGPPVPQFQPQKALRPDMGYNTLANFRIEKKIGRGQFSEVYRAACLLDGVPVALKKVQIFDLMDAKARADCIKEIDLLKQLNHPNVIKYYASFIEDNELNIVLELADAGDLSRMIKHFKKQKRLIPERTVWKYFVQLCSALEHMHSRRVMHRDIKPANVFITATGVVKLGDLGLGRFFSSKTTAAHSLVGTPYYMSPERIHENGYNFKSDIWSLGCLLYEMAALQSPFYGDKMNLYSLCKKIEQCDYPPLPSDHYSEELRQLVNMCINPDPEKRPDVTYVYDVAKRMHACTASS
structure (smiles),measurement,setting,value
COc1cc(N2CCN(C(C)C)CC2)ccc1Nc1nc(Nc2cccc3ncccc23)c2cc[nH]c2n1,inhibition,[1],0.88%
same,inhibition,[2],-0.11%
same,inhibition,[3],0.84%
same,inhibition,[4],-0.73%
same,inhibition,[5],-0.48%
same,inhibition,[6],-0.86%
same,inhibition,[7],-2.27%
same,inhibition,[8],1.54%
same,inhibition,[9],-0.41%
same,inhibition,[10],4.56%
